# Measurements reported in PubChem BioAssay AID1159580 (chemical genetic matrix, 2015).
# Values joined by “and” are separate entries in the source; they are usually repeats but may differ in a detail not shown here. Equal entries are not always repeated. The whole screen tested about 5,500 compounds, of which about 2,000 (36%) were called active. About 18% were inconclusive and are not listed. Some of the results follow. A number with no mark means an inactive call. Cut-off read from the data, not from the text of the source: active = normalized growth mostly below about 0.91 (no sharp cut-off); inconclusive = no clear call, values can overlap the other calls; inactive = mostly above about 0.92.
# Test: chemical genetic growth profiling, strain panel (AID 1159580);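 note: tested at 20 µM; growth read once vehicle control cultures reached saturation at 30 °C; 1 = growth at the plate median or of vehicle wells; lower values mean less growth of the strain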
# Details: S. cerevisiae deletion strains, growth OD
structure (smiles),measurement,setting,value
CC(C)CCCC(C)[C@H]1CCC2C3CC=C4CC(=O)CC[C@]4(C)C3CC[C@@]21C (stereo not given in full),normalized growth,"locus YAL021C, strain ccr4, hits give low values",0.976
same,normalized growth,"locus YAL026C, strain drs2, hits give low values",0.985
same,normalized growth,"locus YAL030W, strain snc1, hits give low values",0.989
same,normalized growth,"locus YBL061C, strain skt5, hits give low values",1
same,normalized growth,"locus YBR009C, strain hhf1, hits give low values",1.04
same,normalized growth,"locus YBR021W, strain FUR4, hits give low values",0.962
same,normalized growth,"locus YBR023C, strain chs3, hits give low values",0.988
same,normalized growth,"locus YBR171W, strain sec66, hits give low values",0.992
same,normalized growth,"locus YBR229C, strain ROT2, hits give low values",0.961
same,normalized growth,"locus YBR231C, strain swc5, hits give low values",1.01
same,normalized growth,"locus YBR279W, strain paf1, hits give low values",1
same,normalized growth,"locus YCL011C, strain gbp2, hits give low values",0.986
same,normalized growth,"locus YCL016C, strain dcc1, hits give low values",1
same,normalized growth,"locus YCL029C, strain bik1, hits give low values",0.999
same,normalized growth,"locus YCL061C, strain MRC1, hits give low values",0.99
same,normalized growth,"locus YCL069W, strain vba3, hits give low values",0.994
same,normalized growth,"locus YCR088W, strain abp1, hits give low values",0.99
same,normalized growth,"locus YDL005C, strain med2, hits give low values",0.99
same,normalized growth,"locus YDL035C, strain GPR1, hits give low values",0.953
same,normalized growth,"locus YDL040C, strain nat1, hits give low values",0.975
same,normalized growth,"locus YDL074C, strain BRE1, hits give low values",0.937
same,normalized growth,"locus YDL101C, strain DUN1, hits give low values",0.971
same,normalized growth,"locus YDL185W, strain tfp1, hits give low values",0.982
same,normalized growth,"locus YDL192W, strain arf1, hits give low values",0.932
same,normalized growth,"locus YDR001C, strain nth1, hits give low values",0.99
same,normalized growth,"locus YDR069C, strain doa4, hits give low values",1
same,normalized growth,"locus YDR101C, strain arx1, hits give low values",1.03
same,normalized growth,"locus YDR137W, strain rgp1, hits give low values",0.895
same,normalized growth,"locus YDR150W, strain NUM1, hits give low values",0.978
same,normalized growth,"locus YDR159W, strain sac3, hits give low values",0.999
same,normalized growth,"locus YDR162C, strain NBP2, hits give low values",0.939
same,normalized growth,"locus YDR195W, strain ref2",1.03
same,normalized growth,"locus YDR297W, strain sur2, hits give low values",0.994
same,normalized growth,"locus YDR318W, strain mcm21, hits give low values",0.922
same,normalized growth,"locus YDR334W, strain swr1, hits give low values",0.968
same,normalized growth,"locus YDR335W, strain msn5, hits give low values",0.984
same,normalized growth,"locus YDR388W, hits give low values",0.964
same,normalized growth,"locus YDR392W, strain spt3, hits give low values",0.932
same,normalized growth,"locus YDR502C, strain sam2, hits give low values",0.947
same,normalized growth,"locus YEL003W, strain gim4, hits give low values",0.987
same,normalized growth,"locus YEL037C, strain rad23, hits give low values",0.986
same,normalized growth,"locus YEL061C, strain CIN8 (second series), hits give low values",0.991
same,normalized growth,"locus YEL061C, strain CIN8, hits give low values",0.988
same,normalized growth,"locus YER015W, strain faa2, hits give low values",0.992
same,normalized growth,"locus YER016W, strain bim1, hits give low values",0.987
same,normalized growth,"locus YER110C, hits give low values",0.98
same,normalized growth,"locus YER111C, strain swi4, hits give low values",0.997
same,normalized growth,"locus YER155C, strain BEM2 (second series), hits give low values",1.01
same,normalized growth,"locus YER155C, strain BEM2, hits give low values",1.01
same,normalized growth,"locus YER167W, strain BCK2, hits give low values",0.993
same,normalized growth,"locus YFR010W, strain ubp6, hits give low values",0.991
same,normalized growth,"locus YGL078C, strain dbp3, hits give low values",0.98
same,normalized growth,"locus YGL086W, strain mad1, hits give low values",0.997
same,normalized growth,"locus YGL167C, strain pmr1, hits give low values",0.996
same,normalized growth,"locus YGL173C, strain kem1, hits give low values",0.995
same,normalized growth,"locus YGL227W, strain vid30, hits give low values",0.995
same,normalized growth,"locus YGL240W, strain doc1, hits give low values",1.04
same,normalized growth,"locus YGL248W, strain PDE1, hits give low values",0.922
same,normalized growth,"locus YGL253W, strain hxk2, hits give low values",0.976
same,normalized growth,"locus YGR135W, strain pre9, hits give low values",0.942
same,normalized growth,"locus YGR252W, strain gcn5, hits give low values",0.839
same,normalized growth,"locus YHR013C, strain ard1, hits give low values",0.989
same,normalized growth,"locus YHR027C, strain rpn1, hits give low values",0.987
same,normalized growth,"locus YHR030C, strain SLT2, hits give low values",1 and 1.02
same,normalized growth,"locus YHR079C, strain IRE1 (second series), hits give low values",0.992
same,normalized growth,"locus YHR079C, strain IRE1, hits give low values",0.997
same,normalized growth,"locus YHR094C, strain hxt1, hits give low values",0.986
same,normalized growth,"locus YHR129C, strain ARP1, hits give low values",0.974
same,normalized growth,"locus YHR142W, strain chs7, hits give low values",0.903
same,normalized growth,"locus YHR200W, strain rpn10, hits give low values",0.958
same,normalized growth,"locus YIL066C, strain RNR3, hits give low values",0.952
same,normalized growth,"locus YIL073C, strain SPO22, hits give low values",0.936
same,normalized growth,"locus YIL125W, strain kgd1, hits give low values",0.987
same,normalized growth,"locus YIR030C, strain dcg1, hits give low values",0.979
same,normalized growth,"locus YJL092W, strain hpr5, hits give low values",0.978
same,normalized growth,"locus YJL095W, strain BCK1 (second series), hits give low values",0.989
same,normalized growth,"locus YJL095W, strain BCK1, hits give low values",0.83 and 1
same,normalized growth,"locus YJL115W, strain asf1, hits give low values",0.974
same,normalized growth,"locus YJL129C, strain trk1, hits give low values",0.935
same,normalized growth,"locus YJL134W, strain LCB3, hits give low values",0.982
same,normalized growth,"locus YJL154C, strain vps35, hits give low values",0.993
same,normalized growth,"locus YJL164C, strain tpk1, hits give low values",0.95
same,normalized growth,"locus YJL166W, strain qcr8, hits give low values",0.986
same,normalized growth,"locus YJL168C, strain set2, hits give low values",0.996
same,normalized growth,"locus YJL187C, strain SWE1 (second series), hits give low values",0.968
same,normalized growth,"locus YJL187C, strain SWE1, hits give low values",1
same,normalized growth,"locus YJR043C, strain POL32, hits give low values",0.958
same,normalized growth,"locus YJR066W, strain TOR1, hits give low values",0.928
same,normalized growth,"locus YJR075W, strain HOC1, hits give low values",0.968
same,normalized growth,"locus YKL009W, strain mrt4, hits give low values",0.943
same,normalized growth,"locus YKL068W, hits give low values",0.993
same,normalized growth,"locus YKL085W, strain MDH1 (second series), hits give low values",0.99
same,normalized growth,"locus YKL085W, strain MDH1, hits give low values",0.99
same,normalized growth,"locus YKL160W, strain elf1, hits give low values",0.965
same,normalized growth,"locus YKL190W, strain CNB1, hits give low values",0.984
same,normalized growth,"locus YKR001C, strain vps1, hits give low values",0.914
same,normalized growth,"locus YKR026C, strain gcn3, hits give low values",0.993
same,normalized growth,"locus YKR091W, strain srl3, hits give low values",0.994
same,normalized growth,"locus YLL001W, strain dnm1, hits give low values",0.988
same,normalized growth,"locus YLL026W, hits give low values",0.988
same,normalized growth,"locus YLL041C, strain sdh2, hits give low values",0.981
same,normalized growth,"locus YLR027C, strain aat2, hits give low values",0.981
same,normalized growth,"locus YLR039C, strain RIC1, hits give low values",0.696
same,normalized growth,"locus YLR058C, strain SHM2, hits give low values",0.967
same,normalized growth,"locus YLR102C, strain apc9, hits give low values",0.989
same,normalized growth,"locus YLR113W, strain HOG1, hits give low values",0.91
same,normalized growth,"locus YLR221C, strain rsa3, hits give low values",0.949
same,normalized growth,"locus YLR258W, strain gsy2, hits give low values",1.01
same,normalized growth,"locus YLR262C, strain YPT6 (second series), hits give low values",0.855 (active)
same,normalized growth,"locus YLR262C, strain YPT6, hits give low values",0.66
same,normalized growth,"locus YLR268W, strain sec22, hits give low values",0.974
same,normalized growth,"locus YLR320W, strain mms22, hits give low values",0.999
same,normalized growth,"locus YLR330W, strain CHS5, hits give low values",0.985
same,normalized growth,"locus YLR342W, strain FKS1 (second series), hits give low values",0.946
same,normalized growth,"locus YLR342W, strain FKS1, hits give low values",1.01
same,normalized growth,"locus YLR357W, strain rsc2, hits give low values",1.02
same,normalized growth,"locus YLR370C, strain arc18, hits give low values",0.99
same,normalized growth,"locus YLR371W, strain rom2, hits give low values",0.989
same,normalized growth,"locus YLR384C, strain iki3, hits give low values",0.995
same,normalized growth,"locus YLR418C, strain cdc73, hits give low values",0.753 (active)
same,normalized growth,"locus YML016C, strain PPZ1, hits give low values",0.996
same,normalized growth,"locus YML032C, strain rad52, hits give low values",0.91
same,normalized growth,"locus YML120C, strain ndi1, hits give low values",0.949
same,normalized growth,"locus YML124C, strain tub3, hits give low values",0.995
same,normalized growth,"locus YMR058W, strain fet3, hits give low values",0.981
same,normalized growth,"locus YMR078C, strain ctf18, hits give low values",0.981
same,normalized growth,"locus YMR125W, strain sto1, hits give low values",0.985
same,normalized growth,"locus YMR129W, hits give low values",1
same,normalized growth,"locus YMR205C, strain PFK2, hits give low values",1.03
same,normalized growth,"locus YMR223W, strain ubp8, hits give low values",0.925
same,normalized growth,"locus YMR231W, strain pep5, hits give low values",1
same,normalized growth,"locus YMR307W, strain GAS1, hits give low values",0.875
same,normalized growth,"locus YNL067W, strain RPL9B, hits give low values",0.987
same,normalized growth,"locus YNL071W, strain lat1, hits give low values",0.978
same,normalized growth,"locus YNL183C, strain NPR1, hits give low values",0.937
same,normalized growth,"locus YNL209W, strain ssb2, hits give low values",1
same,normalized growth,"locus YNL233W, strain BNI4, hits give low values",0.932
same,normalized growth,"locus YNL248C, strain rpa49, hits give low values",0.93
same,normalized growth,"locus YNL250W, strain rad50, hits give low values",0.965
same,normalized growth,"locus YNL271C, strain bni1, hits give low values",0.977
same,normalized growth,"locus YNL298W, strain CLA4, hits give low values",0.979
same,normalized growth,"locus YNL307C, strain MCK1, hits give low values",0.842 (active)
same,normalized growth,"locus YNL322C, strain KRE1 (second series), hits give low values",0.99
same,normalized growth,"locus YNL322C, strain KRE1, hits give low values",0.991
same,normalized growth,"locus YNR049C, strain mso1, hits give low values",0.986
same,normalized growth,"locus YNR052C, strain pop2, hits give low values",0.98
same,normalized growth,"locus YOL006C, strain TOP1, hits give low values",1.01
same,normalized growth,"locus YOL012C, strain htz1",1.02
same,normalized growth,"locus YOL147C, strain pex11, hits give low values",0.989
same,normalized growth,"locus YOR001W, strain rrp6, hits give low values",0.933
same,normalized growth,"locus YOR061W, strain CKA2, hits give low values",0.954
same,normalized growth,"locus YOR069W, strain VPS5, hits give low values",0.988
same,normalized growth,"locus YOR070C, strain gyp1, hits give low values",0.978
same,normalized growth,"locus YOR080W, strain dia2, hits give low values",0.996
same,normalized growth,"locus YOR083W, strain WHI5, hits give low values",0.944
same,normalized growth,"locus YOR106W, strain vam3, hits give low values",0.965
same,normalized growth,"locus YOR136W, strain idh2, hits give low values",0.993
same,normalized growth,"locus YOR144C, strain elg1, hits give low values",0.993
same,normalized growth,"locus YOR184W, strain ser1, hits give low values",0.945
same,normalized growth,"locus YOR231W, strain MKK1, hits give low values",0.965
same,normalized growth,"locus YOR265W, strain rbl2, hits give low values",0.986
same,normalized growth,"locus YOR270C, strain vph1, hits give low values",0.922
same,normalized growth,"locus YOR290C, strain snf2, hits give low values",0.959
same,normalized growth,"locus YOR316C, strain cot1, hits give low values",0.988
same,normalized growth,"locus YPL051W, strain arl3, hits give low values",0.956
same,normalized growth,"locus YPL078C, strain atp4, hits give low values",0.951
same,normalized growth,"locus YPL106C, strain sse1, hits give low values",1.03
same,normalized growth,"locus YPL240C, strain hsp82, hits give low values",0.989
same,normalized growth,"locus YPL241C, strain CIN2, hits give low values",0.995
same,normalized growth,"locus YPL256C, strain CLN2, hits give low values",1.01
same,normalized growth,"locus YPR119W, strain clb2, hits give low values",1
same,normalized growth,"locus YPR141C, strain kar3, hits give low values",0.988
same,normalized growth,"locus YPR163C, strain tif3, hits give low values",0.977
same,normalized growth,"locus YPR167C, strain met16, hits give low values",0.96
same,normalized growth,"strain wtn01, hits give low values",1.02
